{"source": "the supplement of paper PMC3334620", "note": "Over roughly 33,000 sequences, “E-score (-0.5 to 0.5)” has its median near -0.016; the highest 2% begin near 0.3. The sample as a whole holds a higher share of the highest values than the screen did.", "data": [{"target": "T1, Yer184c (UniProt P39961)", "T1 sequence": "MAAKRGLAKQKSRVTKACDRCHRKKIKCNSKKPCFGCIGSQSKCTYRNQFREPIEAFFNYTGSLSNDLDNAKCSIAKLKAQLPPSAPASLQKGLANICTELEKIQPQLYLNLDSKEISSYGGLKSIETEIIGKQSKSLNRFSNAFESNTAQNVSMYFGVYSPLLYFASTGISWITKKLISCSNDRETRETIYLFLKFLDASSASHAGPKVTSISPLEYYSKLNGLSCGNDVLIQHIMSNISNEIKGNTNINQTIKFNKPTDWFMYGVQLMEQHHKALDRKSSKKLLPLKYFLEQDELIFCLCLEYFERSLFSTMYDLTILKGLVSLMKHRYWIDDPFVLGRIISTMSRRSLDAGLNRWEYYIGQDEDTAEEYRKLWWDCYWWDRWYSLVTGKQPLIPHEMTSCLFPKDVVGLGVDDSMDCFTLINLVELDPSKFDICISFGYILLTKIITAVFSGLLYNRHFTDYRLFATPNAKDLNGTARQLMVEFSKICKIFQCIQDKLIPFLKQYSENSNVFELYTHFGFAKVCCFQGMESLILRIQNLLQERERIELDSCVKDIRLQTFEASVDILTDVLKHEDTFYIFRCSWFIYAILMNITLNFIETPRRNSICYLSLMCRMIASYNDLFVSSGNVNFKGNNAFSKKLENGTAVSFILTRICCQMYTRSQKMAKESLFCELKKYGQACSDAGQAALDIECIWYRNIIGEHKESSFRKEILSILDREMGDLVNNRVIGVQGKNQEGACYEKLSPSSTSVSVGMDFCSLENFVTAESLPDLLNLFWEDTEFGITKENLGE", "experiment": "PBM E-score (8-mer binding enrichment) (E-score (-0.5 to 0.5)); higher = stronger / more preferred TF binding", "settings": "protein concentration: 100 nM; construct: GST-full length", "procedure": "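Universal 'all 10-mer' protein binding microarrays (Agilent AMADID 015681) probed with GST-tagged S. cerevisiae TFs (full-length or DBD) made by in vitro transcription/translation (PURExpress), about 100-200 nM. Bound TF was detected with fluorescent anti-GST. Each ungapped 8-mer (which stands for itself and its reverse complement) is scored by the PBM enrichment score (E-score), a modified Wilcoxon-Mann-Whitney statistic from -0.5 to +0.5, computed with the Universal PBM Analysis Suite. Scale: above 0.35 generally sequence-specific binding.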", "values": [{"sequence": "CTGGCTGC", "PBM E-score": -0.198}, {"sequence": "CCTCCGCA", "PBM E-score": -0.247}, {"sequence": "ACCTTGAG", "PBM E-score": -0.0404}, {"sequence": "CGGTACCC", "PBM E-score": -0.0697}, {"sequence": "AGCGGAAA", "PBM E-score": 0.27}, {"sequence": "ACATTAAA", "PBM E-score": 0.0822}, {"sequence": "CTCGGAGA", "PBM E-score": 0.252}, {"sequence": "ATCAAGTC", "PBM E-score": -0.0287}, {"sequence": "AAGGCGTG", "PBM E-score": -0.149}, {"sequence": "ATTTGCCC", "PBM E-score": 0.0315}, {"sequence": "CACCGAGC", "PBM E-score": 0.231}, {"sequence": "GAAACGGA", "PBM E-score": 0.294}, {"sequence": "TGACCGAA", "PBM E-score": 0.228}, {"sequence": "CCCGAAGA", "PBM E-score": 0.105}, {"sequence": "TACCGGTA", "PBM E-score": 0.23}, {"sequence": "TAGTATGA", "PBM E-score": 0.129}, {"sequence": "GAATTATA", "PBM E-score": 0.193}, {"sequence": "ACGGATTG", "PBM E-score": 0.161}, {"sequence": "CTTCCGTC", "PBM E-score": 0.209}, {"sequence": "AGCTACCA", "PBM E-score": -0.173}, {"sequence": "TATCCGAA", "PBM E-score": 0.386}, {"sequence": "ACGTTGCC", "PBM E-score": -0.14}, {"sequence": "CCCGAGAA", "PBM E-score": 0.234}, {"sequence": "AGGACAAC", "PBM E-score": 0.0373}, {"sequence": "GGCTGAAC", "PBM E-score": 0.0871}, {"sequence": "CCCTAAAA", "PBM E-score": -0.238}, {"sequence": "AACGGATA", "PBM E-score": 0.374}, {"sequence": "ATAGAATC", "PBM E-score": 0.128}, {"sequence": "CGGCGATC", "PBM E-score": 0.312}, {"sequence": "ACAAGAAG", "PBM E-score": 0.048}, {"sequence": "GCAGGAAA", "PBM E-score": -0.0351}, {"sequence": "ATTCGGAC", "PBM E-score": 0.349}, {"sequence": "AAATCGAT", "PBM E-score": 0.0714}, {"sequence": "AACGGAGC", "PBM E-score": -0.0449}, {"sequence": "ACGGCTCG", "PBM E-score": 0.21}, {"sequence": "CTAGGAGA", "PBM E-score": -0.0687}, {"sequence": "AACCGGTC", "PBM E-score": 0.229}, {"sequence": "ATCGGAAG", "PBM E-score": 0.211}, {"sequence": "CGCCGGAC", "PBM E-score": 0.28}, {"sequence": "AGCGGATA", "PBM E-score": 0.0602}, {"sequence": "ATTCTTTA", "PBM E-score": 0.0489}, {"sequence": "ACCTGCTA", "PBM E-score": -0.00094}, {"sequence": "GGTTACAA", "PBM E-score": 0.23}, {"sequence": "AGAACAAG", "PBM E-score": 0.143}, {"sequence": "AGTCGCAA", "PBM E-score": -0.0383}, {"sequence": "AATATTCG", "PBM E-score": 0.0897}, {"sequence": "CCCGGATC", "PBM E-score": 0.318}, {"sequence": "CGGCCGCC", "PBM E-score": 0.209}, {"sequence": "CCGAACGG", "PBM E-score": 0.325}, {"sequence": "ATCCGACC", "PBM E-score": 0.0769}, {"sequence": "CGGAACCC", "PBM E-score": 0.279}, {"sequence": "CAAAAGGG", "PBM E-score": -0.101}, {"sequence": "ATGTGAGG", "PBM E-score": 0.0347}, {"sequence": "GACGAAGA", "PBM E-score": 0.0167}, {"sequence": "AAACGGTA", "PBM E-score": 0.163}, {"sequence": "CAGGTATA", "PBM E-score": -0.163}, {"sequence": "GAGTGCAC", "PBM E-score": -0.0537}, {"sequence": "GATTGCCA", "PBM E-score": -0.0755}, {"sequence": "AACCGGCG", "PBM E-score": 0.306}, {"sequence": "GCATCGGA", "PBM E-score": 0.307}, {"sequence": "CGGTCCGA", "PBM E-score": 0.335}, {"sequence": "AGAGATCT", "PBM E-score": -0.168}, {"sequence": "AGTAACCG", "PBM E-score": 0.117}, {"sequence": "ACTCTGTC", "PBM E-score": -0.139}, {"sequence": "ACAATCGG", "PBM E-score": 0.307}, {"sequence": "TCGCTAAA", "PBM E-score": 0.0346}, {"sequence": "CATACCAC", "PBM E-score": 0.0462}, {"sequence": "AGGTAGAA", "PBM E-score": -0.0769}, {"sequence": "AATCCGGG", "PBM E-score": 0.269}, {"sequence": "CCAGCCTA", "PBM E-score": -0.206}, {"sequence": "ATTTTCCG", "PBM E-score": 0.4}, {"sequence": "AACGGAAC", "PBM E-score": 0.333}, {"sequence": "TCACGGCA", "PBM E-score": 0.096}, {"sequence": "ACCAGCTC", "PBM E-score": -0.141}, {"sequence": "AATCCGGC", "PBM E-score": 0.3}, {"sequence": "CTCTTTCC", "PBM E-score": -0.089}, {"sequence": "ATCCGATG", "PBM E-score": 0.327}, {"sequence": "GTTCCGCA", "PBM E-score": 0.268}, {"sequence": "ATATATAC", "PBM E-score": 0.317}, {"sequence": "GAGTGGCC", "PBM E-score": -0.0531}, {"sequence": "ATTAAAAA", "PBM E-score": 0.323}, {"sequence": "CGGTTCGC", "PBM E-score": 0.0153}, {"sequence": "AGTATATG", "PBM E-score": 0.0296}, {"sequence": "CCTGCATA", "PBM E-score": -0.105}, {"sequence": "CACCGGCG", "PBM E-score": 0.238}, {"sequence": "AGGAAAAA", "PBM E-score": 0.168}]}]}
